Only some compounds are listed: those with a hit (about 21% of all), similar ones and a draw of the others.
Shiga inhibitor = Shiga toxin inhibition; Vero cells, Shiga toxin protein synthesis inhibition reporter; inhibition, % at 38.7 µM; 290,000 tested, 9.2% active; AID 2315; in the data active = inhibition mostly above about 28%, no sharp cut-off; inactive = mostly below about 43%; note: 0% is about no effect
AMA1 RON2 block = AMA1-RON2 (P. falciparum) interaction inhibition | Potency, µM (series often up to 58.2 µM), inactives show top-dose activity change, negative = inhibition, most hits filed as inhibitors | AlphaScreen AMA1-biotinylated RON2 peptide binding | 360,000 tested, 0.2% active | AID 720542;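 note: potency is the fitted concentration of half-maximal effect; 0% = vehicle wells and -100% = peptide control; nearly all actives have a fitted effect of over 45% in size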
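AMA1 (3D7) with his tag at 25 nM final met compounds first, then biotinylated RON2 peptide at 25 nM; detection used donor plus acceptor beads, 10 µg/mL apiece, read by AlphaScreen after 30 min at room temperature.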
HCV inh = blocks hepatitis C virus. Huh7.5.1 HCVcc-Cre infection, luciferase reporter, 44 h. Potency, µM (highest dose often 41.8 µM), for the others: top-dose activity change, negative = inhibition, usual class: inhibitors. 340,000 tested, 3.4% active. AID 651820; note: potency is the fitted concentration of half-maximal effect; % is set by controls: 0 for no effect and ±100 for the full control effect
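Infectious HCV cell culture screen: compound-treated cells (1,000/well, pre-plated 4 h) are infected with HCVcc-Cre at roughly 0.5 moi and grown 44 h. Infection is quantified by luciferase signal after 15 min substrate incubation at room temperature.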
CHX counter = affects cycloheximide protein synthesis inhibition readout, counter-screen. cell reporter, cycloheximide protein synthesis inhibition counterscreen. max response, %. 300,000 tested, 12% active. AID 2314; in the data active = max response mostly above about 13%, no sharp cut-off; inactive = mostly below about 14%; note: read at 38.3 µM for the half of the compounds with a filed dose; 0% is about no effect
Pf growth 96h = P. falciparum growth inhibition at 96 hours | AID 504834 | 320,000 tested, 6.9% active | Potency, µM (series often up to 28.7 µM), for inactives: at the top dose activity change, negative = inhibition, usual class: inhibitors | P. falciparum luciferase reporter growth, 96 h; note: potency is the fitted concentration of half-maximal effect; % is set by controls: 0 for no effect and ±100 for the full control effect
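Readout is luminescence from an integrated firefly luciferase in P. falciparum. Red cells, 2% hematocrit and 0.05% parasitemia final, were cultured with compound through two parasite generations (96 hours) at 37 C, 5% CO2.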
Pf growth 48h = inhibits P. falciparum growth in the first generation, 48 h; P. falciparum luciferase growth in erythrocytes, 48 h; Potency, µM (series often up to 28.7 µM), without a hit: at the top dose activity change, negative = inhibition, most hits filed as inhibitors; 310,000 tested, 5.9% active; AID 504832; note: potency is the fitted concentration of half-maximal effect; % is set by controls: 0 for no effect and ±100 for the full control effect
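Read-out is firefly luciferase luminescence from an integrated reporter in P. falciparum, so falling signal marks reduced parasite growth. Infected erythrocytes were at 2% hematocrit and 0.1% parasitemia (final) in Albumax-supplemented RPMI 1640.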
* = called active by the depositor; [ ] = remark or other dose. Unless noted, calls come from the whole dose curve; as a rule, active = well fitted curve in the direction sought with a large enough effect; inconclusive = small, poorly fitted or top-dose-only effect, or another doubt; inactive = no such curve, though single readings can be large; an effect the other way counts as inactive or inconclusive.

O=S(=O)(c1ccc(Cl)cc1)c1cnc2ccccc2n1 was read as Shiga inhibitor -9.4, AMA1 RON2 block -13.8%, HCV inh inconclusive, CHX counter 0.6, Pf growth 96h 10.4µM* and Pf growth 48h inconclusive.
`N#CC1=C(N)OC2=C(CCc3ccccc32)C1c1ccccc1Cl` (centres undefined) gave Shiga inhibitor 12.7, AMA1 RON2 block -1.0%, HCV inh inconclusive, CHX counter 20.1, Pf growth 96h inconclusive and Pf growth 48h inconclusive.
For CCOC(=O)c1c(N)n(CCCOC(=O)c2ccco2)c2nc3ccccc3nc12 the results were Shiga inhibitor -7.0, AMA1 RON2 block -3.9%, HCV inh 11.2µM*, CHX counter -3.0, Pf growth 96h inconclusive and Pf growth 48h -6.0%.
`C=CCc1c(C)nc(-c2ccccc2)nc1N/N=C/c1ccccc1` gave Shiga inhibitor -3.3, AMA1 RON2 block 65.8%, HCV inh inconclusive, CHX counter -3.5, Pf growth 96h inconclusive and Pf growth 48h 37.9%.
Screening COCCCn1c(N)c(C(=O)OCCOC)c2nc3ccccc3nc21 returned Shiga inhibitor 8.9, AMA1 RON2 block 5.0%, HCV inh -0.5%, CHX counter 1.9, Pf growth 96h inconclusive and Pf growth 48h -16.7%.
`c1ccc(CN2CCN(c3nc(-c4ccccc4)nc4ccccc34)CC2)cc1` gave Shiga inhibitor -16.3, AMA1 RON2 block inconclusive, HCV inh -17.5%, CHX counter 5.9 and Pf growth 48h 3.29µM*.
CC(C)(C)NC(=O)Nc1ccc(Br)cc1 was read as Shiga inhibitor 83.4*, AMA1 RON2 block 12.7%, HCV inh inconclusive, CHX counter 38.6*, Pf growth 96h 9.5% and Pf growth 48h 168.7%.
For CC(CC(=O)Nc1ccc2c(c1)c(=O)n(C)n2-c1cccs1)c1ccccc1 (centres undefined) the results were AMA1 RON2 block -0.2%.
`Cc1cnc(NC(=O)c2ccc3c(c2)OCCO3)s1` gave AMA1 RON2 block 0.0%, HCV inh 2.0%, Pf growth 96h 78.0% and Pf growth 48h 11.0%.
Screening COc1cc2c(cc1OC)C(=O)Cc1ccc3c(c1CN(C)CC2)OCO3 returned Shiga inhibitor -43.1, AMA1 RON2 block 19.9%, HCV inh 23.4%, CHX counter -1.3, Pf growth 96h inconclusive and Pf growth 48h 9.28µM*.
For Cc1ccc(-c2onc3ccc(C=O)cc23)cc1 the results were Shiga inhibitor 98.6*, AMA1 RON2 block 1.3%, HCV inh 28.8%, CHX counter 58.7* and Pf growth 96h 193.5%.
For CC(=O)c1cc2c(cc1NC(=O)Cn1nc(-c3ccc(C)cc3)ccc1=O)OCO2 the results were Shiga inhibitor -4.1, AMA1 RON2 block 14.8%, HCV inh 11.2µM*, CHX counter -6.7, Pf growth 96h -21.6% and Pf growth 48h inconclusive.
Screening O=C(NCC1CCCO1)C(c1cccs1)N(C(=O)c1ccc(-c2ccccc2)[nH]1)C1CCCC1 (centres undefined) returned Shiga inhibitor 35.6, AMA1 RON2 block 4.5%[2.32 µM], HCV inh -27.6%, CHX counter 3.0, Pf growth 96h inconclusive and Pf growth 48h 10.4µM*.
Screening O=C(O)c1ccc(N=NN2CCCCCC2)cc1 returned Shiga inhibitor 73.6*, AMA1 RON2 block 0.6%, HCV inh 41.0%, CHX counter 42.2*, Pf growth 96h 7.6% and Pf growth 48h 138.6%.
For O=C(Nc1cc(S(=O)(=O)N2CCOCC2)ccc1N1CCCC1)c1ccc2c(c1)S(=O)(=O)c1ccccc1C2=O the results were Shiga inhibitor -19.1, AMA1 RON2 block -7.2%, HCV inh -9.6%, CHX counter -2.4, Pf growth 96h inconclusive and Pf growth 48h inconclusive.
`CN(C)c1ccc(N=Nc2ccc(S(=O)(=O)O)cc2)c2ccccc12` gave Shiga inhibitor -1.0, AMA1 RON2 block inconclusive, HCV inh 19.8%, CHX counter -2.1, Pf growth 96h inconclusive and Pf growth 48h 6.6%.
Screening COc1ccc(OC)c(NC(=O)CN(c2ccc(C)cc2)S(=O)(=O)c2c(C)noc2C)c1 returned Shiga inhibitor 0.9, AMA1 RON2 block -2.5%, HCV inh inconclusive, CHX counter 10.2, Pf growth 96h 1.85µM* and Pf growth 48h inconclusive.
`Cc1nnc(SCc2ccc(Cl)cc2Cl)[nH]c1=O` gave Shiga inhibitor 21.8, AMA1 RON2 block -4.1%, HCV inh 4.4%, CHX counter 11.5* and Pf growth 48h 24.0%.
